# Test results as given in a collection of fitness landscapes (doi:10.1016/j.celrep.2020.107928).
# Over roughly 81,000 sequences, “one-hybrid fitness for binding NBS DNA” has its median near -0.1; the highest 2% begin near 0.36. The sample as a whole holds a higher share of the highest values than the screen did.
# B1: Caulobacter ParB omega fusion; a variant is named by its letters at X, in order, B8GW30 (parent)
# chain: MESVVVGEPGMSEGRRGLGRGLSALLGEVDAAPAQAPGEQLGGSREAPIEILQRNPDQPRRTFREEDLEDLSNSIREKGVLQPILVRPSPDTAGEYQIVAGERAWRAAQRAGLKTVPIMVRELDDLAVLEIGIIENVQRADLNVLEEALSYKVLMEKFERTQENIAQTIGKSXSHVANXMRLLXLPDEVQSYLVSGELTAXHARAIAAAADPVALAKQIIEGGLSVRETEALARKAPNLSAGKSKGGRPPRVKDTDTQALESDLSSVLGLDVSIDHRGSTGTLTITYATLEQLDDLCNRLTRGI
# Variants of: B1
# Assay: one-hybrid fitness for binding NBS DNA (the Noc-binding site; scaled: cognate 1, non-cognate 0); higher = stronger binding
# Details: with NBS DNA site
# Summary of the method: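 Fitness here means the log change in variant-to-wild-type read ratio between plasmids sequenced before and after selection. That scale was set so cognate equals 1 and non-cognate equals 0. The selection was a bacterial one-hybrid screen of Caulobacter ParB libraries, four specificity codons randomised, in E. coli USO carrying a HIS3 reporter with the site 19 bp from the promoter, grown 48 hours at 37°C on M9-minus-histidine with 0.1 mM IPTG and 5 mM 3-AT.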
row,Variant,one-hybrid fitness for binding NBS DNA
1,RVHH,≤ 0.2
2,RVFT,0.271
3,RVHN,≤ 0.2
4,RVAT,0.383
5,RVHY,≤ 0.2
6,RVHD,≤ 0.2
7,RVHR,0.484
8,RVHT,0.487
9,RVHM,≤ 0.2
10,RVHS,0.461
11,RVHP,≤ 0.2
12,RVAS,0.358
13,GNNW,≤ 0.2
14,HSLW,≤ 0.2
15,SLMG,≤ 0.2
16,ACAR,≤ 0.2
17,KRNK,≤ 0.2
18,SCKG,≤ 0.2
19,SRHE,≤ 0.2
20,IGMS,≤ 0.2
21,LVKR,≤ 0.2
22,RVYT,0.357
23,RVPT,≤ 0.2
24,RVQT,0.438
25,RVQD,≤ 0.2

row,Variant,one-hybrid fitness for binding NBS DNA
1,RVQP,≤ 0.2
2,RVRT,0.631
3,QQQI,≤ 0.2
4,DRRL,≤ 0.2
5,MTMS,≤ 0.2
6,RRCS,0.642
7,RRCG,0.296
8,RRCD,≤ 0.2
9,RRCP,≤ 0.2
10,RRCH,0.382
11,RRCN,0.248
12,SSEH,≤ 0.2
13,RTQH,≤ 0.2
14,RKQN,≤ 0.2
15,RKQD,≤ 0.2
16,RSQN,≤ 0.2
17,RTQS,0.459
18,RTQD,≤ 0.2
19,RHQS,0.455
20,RSQD,≤ 0.2
21,RHQH,≤ 0.2
22,RHQN,≤ 0.2
23,RKQS,0.543
24,RSQS,0.433
25,YQLE,≤ 0.2

row,Variant,one-hybrid fitness for binding NBS DNA
1,WLLP,≤ 0.2
2,PIRG,≤ 0.2
3,RLRW,≤ 0.2
4,TAYQ,≤ 0.2
5,ARIK,≤ 0.2
6,ACVN,≤ 0.2
7,VRHN,≤ 0.2
8,IRAF,≤ 0.2
9,KMGK,≤ 0.2
10,VQSE,≤ 0.2
11,DNKI,≤ 0.2
12,DLTY,≤ 0.2
13,WNVE,≤ 0.2
14,RDQS,≤ 0.2
15,RMQN,≤ 0.2
16,RMQH,≤ 0.2
17,RMQS,0.409
18,RAQD,≤ 0.2
19,RAQS,0.416
20,RLQS,0.382
21,RPQS,≤ 0.2
22,RCQS,0.474
23,RLQH,≤ 0.2
24,RAQN,≤ 0.2
25,RLQP,≤ 0.2

row,Variant,one-hybrid fitness for binding NBS DNA
1,PCVC,≤ 0.2
2,NLCG,≤ 0.2
3,TPCN,≤ 0.2
4,RCCC,≤ 0.2
5,VASN,≤ 0.2
6,HSTM,≤ 0.2
7,SDNA,≤ 0.2
8,FLCR,≤ 0.2
9,WDPR,≤ 0.2
10,GLGG,≤ 0.2
11,RSGP,≤ 0.2
12,RSGH,≤ 0.2
13,RCGR,0.523
14,RFGR,0.23
15,RPGR,≤ 0.2
16,RSGR,0.459
17,HRAM,≤ 0.2
18,FIVS,≤ 0.2
19,DFTV,≤ 0.2
20,TRYT,0.334
21,TRDT,≤ 0.2
22,TRNT,0.459
23,TRKT,0.578
24,TRVT,≤ 0.2
25,TRRS,0.38

row,Variant,one-hybrid fitness for binding NBS DNA
1,TCKT,≤ 0.2
2,TRRT,0.526
3,TCNT,≤ 0.2
4,TRRN,≤ 0.2
5,TRYS,≤ 0.2
6,TCRT,≤ 0.2
7,PANE,≤ 0.2
8,KSQQ,≤ 0.2
9,NCPT,≤ 0.2
10,FMKS,≤ 0.2
11,QNLL,≤ 0.2
12,SKPR,≤ 0.2
13,CSPY,≤ 0.2
14,QVAP,≤ 0.2
15,QRFF,≤ 0.2
16,DRAR,≤ 0.2
17,QRAR,1.01
18,NRAR,≤ 0.2
19,QRFR,0.865
20,IFSI,≤ 0.2
21,RYTI,≤ 0.2
22,HQWA,≤ 0.2
23,NIMG,≤ 0.2
24,QTQG,≤ 0.2
25,QKQF,≤ 0.2

row,Variant,one-hybrid fitness for binding NBS DNA
1,QAQT,0.364
2,QHQT,0.363
3,QKQC,≤ 0.2
4,QCQT,0.526
5,QDQT,≤ 0.2
6,QPQT,≤ 0.2
7,QTQT,0.577
8,QSQT,0.411
9,QKQT,0.578
10,QTQC,0.239
11,FPTH,≤ 0.2
12,SIGR,≤ 0.2
13,LNNM,≤ 0.2
14,TFLV,≤ 0.2
15,QLGE,≤ 0.2
16,CTTF,≤ 0.2
17,YCLC,≤ 0.2
18,SKES,≤ 0.2
19,QLQP,≤ 0.2
20,QLQT,0.37
21,QLQN,≤ 0.2
22,MYYS,≤ 0.2
23,HTKF,≤ 0.2
24,FQTK,≤ 0.2
25,QRKM,0.557

row,Variant,one-hybrid fitness for binding NBS DNA
1,QIKM,0.249
2,QSKM,0.362
3,QTKM,0.563
4,QTVM,≤ 0.2
5,QCKM,0.464
6,QAVM,≤ 0.2
7,QTWM,≤ 0.2
8,QAKM,0.392
9,QAYM,≤ 0.2
10,QPKM,≤ 0.2
11,QRVM,0.265
12,WLRR,≤ 0.2
13,NYAI,≤ 0.2
14,IRSK,≤ 0.2
15,DSWA,≤ 0.2
16,ITVR,≤ 0.2
17,GKRG,≤ 0.2
18,QMKM,0.416
19,QHVM,≤ 0.2
20,QMVM,≤ 0.2
21,QHKM,0.379
22,QKPM,≤ 0.2
23,QMQM,≤ 0.2
24,QKVM,0.273
25,QHNM,≤ 0.2

row,Variant,one-hybrid fitness for binding NBS DNA
1,QKKM,0.409
2,GAKC,≤ 0.2
3,KIRV,≤ 0.2
4,QELA,≤ 0.2
5,RQLA,≤ 0.2
6,DCST,≤ 0.2
7,RCST,0.531
8,RISP,≤ 0.2
9,RPST,≤ 0.2
10,RWST,≤ 0.2
11,RHST,0.435
12,RSST,0.426
13,RHSQ,≤ 0.2
14,RDST,≤ 0.2
15,RIST,0.398
16,RISH,≤ 0.2
17,RHSF,≤ 0.2
18,RFST,0.217
19,KFSS,≤ 0.2
20,KFVF,≤ 0.2
